# PubChem BioAssay (EPA / NIEHS)
# The source made the active and inactive calls. The calls were made as follows: active = hit-call score of the fitted dose curve at least 0.9, where 1 is the maximum; inactive = score below 0.9.
# Test: BSK_MyoF_SRB: Viability Assessment in the BioMAP Diversity Plus: MyoF Assay (AID 2284267);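 also: total protein by SRB absorbance in parallel cultures as cytotoxicity measure; cells assessed 24 h after compound addition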
# Details: primary human lung fibroblasts
# Summary of the method: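 Human lung fibroblasts dosed with chemical and assessed 24 h later for overt cytotoxicity in parallel cultures. Total protein quantified by sulforhodamine B staining (0.1% SRB after 10% TCA fixation), read at 560 nm, analysed in positive direction versus DMSO baseline.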
SMILES,outcome,AC50
O=C1CCCCCCCCCCCCCCO1,inactive,
BrC1CCC(Br)C(Br)CCC(Br)C(Br)CCC1Br (stereo not given),inactive,
Cc1ccc(O)c(C(C)(C)C)c1,,34.3 µM (active)
CCCCCCCCCC=O,inactive,
COC(=O)c1ccc(C)cc1,inactive,
CCn1c2ccccc2c2cc(N)ccc21,inactive,
Cc1ccc(Nc2ccc(O)c3c2C(=O)c2ccccc2C3=O)cc1,inactive,
CN(CCOc1ccc(CC2SC(=O)NC2=O)cc1)c1ccccn1 (stereo not given),inactive,
O=C=NC1CCC(CC2CCC(N=C=O)CC2)CC1 (stereo not given),inactive,
CC(=O)/C=C/C1=C(C)CCCC1(C)C,inactive,
O=C(O)C[C@H](O)C[C@H](O)/C=C/c1c(C2CC2)nc2ccccc2c1-c1ccc(F)cc1,,3.1 µM (active)
Nc1cc([N+](=O)[O-])ccc1Cl,inactive,
CC(C)c1ccc(C(C)C)cc1,inactive,
C=C(C)C(=O)O[C@H]1C[C@@H]2CC[C@@]1(C)C2(C)C,,34.8 µM (active)
C=C[Si](OCC)(OCC)OCC,inactive,
CCCCC(CC)COC(=O)/C=C\C(=O)OCC(CC)CCCC (stereo not given),inactive,
O=C(O)c1cn(-c2ccc(F)cc2)c2cc(N3CCNCC3)c(F)cc2c1=O,inactive,
CC1COc2ccccc2N1C(=O)C(Cl)Cl (stereo not given),,20 µM (active)
CC(=O)Nc1ccccc1O,inactive,
CC1CCC(C(C)CS)CC1S (stereo not given),,9.53 µM (active)
c1ccc2sc(SN(C3CCCCC3)C3CCCCC3)nc2c1,inactive,
O=C(O)c1cn(C2CC2)c2cc(N3CCNCC3)c(F)cc2c1=O,inactive,
CCCCC/C=C/C=C/C=O,,32 µM (active)
CCCCC(CC)COCCC#N (stereo not given),inactive,
CC(=O)O[C@]1(C(C)=O)CC[C@H]2[C@@H]3C[C@H](C)C4=CC(=O)CC[C@]4(C)[C@H]3CC[C@@]21C,inactive,
